Screening results from PubChem BioAssay.
p53null 32C tox = qHTS Screen for Compounds that Selectively Target Cancer Cells with p53 Mutations: Cytotoxicity of p53 Null Cells at the Permissive Temperature; H1299-neo p53 null cells, ATP luminescence, 24 h, 32C; Potency, µM (series often up to 46.1 µM), actives largely listed as cytotoxic; 55,000 tested, 0.62% active; note: nearly all actives have a fitted effect of over 55% in size
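We seeded p53-null H1299-neo cells, incubated them overnight at 37C, and added compounds across a range up to 46 uM. After 24 hours at 32C, ATP reagent was applied for 20 min at room temperature and luminescence recorded.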
S16 viability = Cell viability qHTS assay in S16 Pmp22-F2sN cells | S16 Pmp22-F2sN Schwann cells viability, CellTiter-Glo, 24 h | Potency, µM (highest dose often 57.5 µM), most hits filed as cytotoxic | 43,000 tested, 0.48% active; note: nearly all actives have a fitted effect of over 65% in size
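CellTiter-Glo counter-screen, qHTS, 1536-well. Cells: S16(c9) Pmp22-F2sN, 500-1,000/well in DMEM + 10% FBS. Cpd 23 nL pin transfer, 24 h, 37C/5% CO2. Read: luminescence, CCD imager.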
p53null 39C kill = qHTS Screen for Compounds that Selectively Target Cancer Cells with p53 Mutations: Cytotoxicity of p53 Null Cells at the Nonpermissive Temperature; H1299 p53-null (neo) cells, 39C, ATPlite viability, 24 h; Potency, µM (series often up to 46.1 µM), actives largely listed as cytotoxic; 55,000 tested, 0.97% active; AID 904, 2007; note: nearly all actives have a fitted effect of over 50% in size
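H1299 lung cancer cells, p53-null (H1299-neo) or expressing p53 A138V (H1299-p53A138V), were plated overnight at 37C, then exposed to compounds at up to 46 uM for 24 hr at 39C. Viability was read by ATP-based luminescence.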
mTORC1 inh = Acumen qHTS Assay for Inhibitors of the mTORC1 Signaling Pathway in MEF (Tsc2-/-, p53-/-) Cells: Sytravon; Tsc2-/- p53-/- MEF, phospho-rpS6 immunofluorescence/PI, 24 h; Potency, µM (series often up to 38.3 µM), hits mostly inhibitors; 44,000 tested, 0.78% active; note: nearly all actives have a fitted effect of over 50% in size
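Tsc2-/-, p53-/- mouse embryonic fibroblasts (empty-vector line) exposed to compound 24 hrs at 37 C, fixed, immunostained for phospho-rpS6 and counterstained with propidium iodide. Acumen laser scanning gives % positive cells from Alexa 488/PI ratio, thresholded using 7.5 nM rapamycin; PI count gives viability.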
PMP22 txn prim = Cell-based coincidence reporter assay to measure PMP22 gene transcription in S16 Pmp22-F2sN cells - Primary screen; S16 Pmp22-F2sN Schwann cells (luciferase reporters placed in the Pmp22 gene), FLuc/NLuc coincidence luminescence, 24 h; Potency, µM (doses to about 57.5 µM), most hits filed as inhibitors; 43,000 tested, 2% active; active = clear falling dose curves in both reporters; inconclusive = both reporters move, but less clearly or upward; inactive = either reporter flat; the % is the NLuc reporter signal
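qHTS, 1536-well. Cells seeded, compounds added by pin tool, 24 h 37C. Nano-Glo reagent 1 (lysis/FLuc), 10 min RT, read; Stop&Glo, 10 min RT, read NLuc.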
NLuc sat counter = Biochemical NLuc saturation counterscreen for small molecule modulators of PMP22 gene expression - Nano-Glo assay. shares compounds with PMP22 txn prim. Secreted NLuc enzyme (filtered S16 cell medium), Nano-Glo luminescence. Potency, µM (series often up to 57.5 µM), hits mostly inhibitors. 690 tested, 4% active. AID 1508638, 2021
NLuc Km ctr = Biochemical coelenterazine-based NLuc counterscreen for small molecule modulators of PMP22 gene expression - Km assay. secreted NLuc enzyme, coelenterazine luminescence, Km conditions. shares compounds with PMP22 txn prim. Potency, µM (titrated, usually from 57.5 µM), hits mostly inhibitors. AID 1508639, 2021. 690 tested, 5% active
FLuc ctr PMP22 = Biochemical FLuc counterscreen for small molecule modulators of PMP22 gene expression | Potency, µM (series often up to 57.5 µM), actives largely listed as inhibitors | shares compounds with PMP22 txn prim | purified P. pyralis FLuc, luminescence, 10 min | 690 tested, under 10 active
Target sequence (P08659 whole entry, looked up): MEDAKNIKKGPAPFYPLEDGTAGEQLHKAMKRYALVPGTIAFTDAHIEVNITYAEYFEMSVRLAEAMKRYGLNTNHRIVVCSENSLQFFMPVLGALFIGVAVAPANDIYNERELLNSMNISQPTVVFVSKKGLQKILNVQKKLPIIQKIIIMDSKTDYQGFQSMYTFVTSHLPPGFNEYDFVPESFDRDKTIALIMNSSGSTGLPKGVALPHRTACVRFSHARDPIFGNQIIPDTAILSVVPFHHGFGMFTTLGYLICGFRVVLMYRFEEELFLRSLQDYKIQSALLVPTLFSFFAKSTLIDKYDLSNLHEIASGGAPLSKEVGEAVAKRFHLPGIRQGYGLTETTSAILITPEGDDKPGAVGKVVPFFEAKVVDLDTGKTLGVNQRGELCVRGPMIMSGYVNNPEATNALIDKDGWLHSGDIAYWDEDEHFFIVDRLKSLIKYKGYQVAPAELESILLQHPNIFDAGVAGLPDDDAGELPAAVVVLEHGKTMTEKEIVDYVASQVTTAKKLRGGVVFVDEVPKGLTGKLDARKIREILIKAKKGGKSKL
S16 viab conf = Cell viability qHTS assay in S16 Pmp22-F2sN cells - Confirmatory screen | shares compounds with PMP22 txn prim | S16 Schwann cells viability, CellTiter-Glo ATP luminescence, 24 h | Potency, µM (series often up to 57.5 µM), actives largely listed as cytotoxic | 690 tested, 7% active
PMP22 txn cnf = Cell-based coincidence reporter assay to measure PMP22 gene transcription in S16 Pmp22-F2sN cells - Confirmatory screen; shares compounds with PMP22 txn prim; S16 Schwann cells Pmp22-F2sN, dual luciferase, 24 h; Potency, µM (titrated, usually from 57.5 µM), most hits filed as inhibitors; 690 tested, 22% active; active = clear falling dose curves in both reporters; inconclusive = both reporters move, but less clearly or upward; inactive = either reporter flat; the % is the FLuc reporter signal
PMP22 prot conf = Cell-based HiBiT reporter assay to measure PMP22 protein expression in S16 Pmp22-HiBiT cells - Confirmatory screen; Potency, µM (titrated, usually from 27.9 µM), most hits filed as inhibitors; S16 Schwann cells Pmp22-HiBiT, luminescence, 48 h; 95 tested, under 10 active; shares compounds with PMP22 txn prim
Target sequence (P25094 whole entry, looked up): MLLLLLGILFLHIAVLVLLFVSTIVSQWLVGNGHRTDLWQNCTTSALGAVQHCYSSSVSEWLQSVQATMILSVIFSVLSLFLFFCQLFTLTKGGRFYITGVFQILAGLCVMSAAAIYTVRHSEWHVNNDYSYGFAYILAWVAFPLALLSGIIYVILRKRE
Large screens that a line does not name were inactive (follow-up assays come after a bar, where shown). The list is not random: actives were taken first. Their share in the collection is about 3.2%. Unless noted, calls come from the whole dose curve; as a rule, active = well fitted curve in the direction sought with a large enough effect; inconclusive = small, poorly fitted or top-dose-only effect, or another doubt; inactive = no such curve, though single readings can be large; an effect the other way counts as inactive or inconclusive.

COc1ccc(Br)cc1CC1C(=O)Nc2ccccc21 (stereo unspecified)	PMP22 txn prim 14µM | NLuc sat counter inconclusive | NLuc Km ctr inconclusive | FLuc ctr PMP22 inactive | S16 viab conf inactive | PMP22 txn cnf inconclusive | PMP22 prot conf inactive
CCCCC(CC)CNC(=O)CCCc1nnc2n(CCC)c(=O)c3sccc3n12 (stereo unspecified)	S16 viability inconclusive, PMP22 txn prim inconclusive
COc1ccc(N(C(=O)c2cc(OC)c(OC)c(OC)c2)S(=O)(=O)c2ccc(C)cc2)cc1	S16 viability inconclusive, PMP22 txn prim 19µM | NLuc sat counter inactive | NLuc Km ctr inactive | FLuc ctr PMP22 inactive | S16 viab conf inactive | PMP22 txn cnf inactive
CCn1cc(CNC(=O)c2cc(-c3ccc(C)cc3)nc3ccc(Br)cc23)c(C)n1	none
Cc1ccc(NC(=O)c2ccc3c(O)c(S(=O)(=O)c4ccccc4)c(=O)[nH]c3c2)cc1Cl	none
CCOc1cccc(CNc2ccc(O)cc2)c1OCc1ccccc1Cl	S16 viability inconclusive, p53null 39C kill inconclusive, PMP22 txn prim inconclusive
COc1ccc(NC(=O)Cn2c(=O)n(CCC(=O)NCc3ccccc3OC)c(=O)c3ccccc32)cc1Cl	PMP22 txn prim 15µM | NLuc sat counter inactive | NLuc Km ctr inactive | FLuc ctr PMP22 inactive | S16 viab conf inactive | PMP22 txn cnf 13µM | PMP22 prot conf inconclusive
O=C(c1ccc(Cl)cc1)c1cn(Cc2ccccc2)c2cc3c(cc2c1=O)OCCO3	none
Cc1ccccc1C(=O)Nc1sc2c(c1C(=O)N1CCC(C)CC1)CCC(C)C2 (stereo unspecified)	none
COc1ccc(NC(=O)CCCn2c(=O)c3cccn3c3cccnc32)cc1Cl	PMP22 txn prim 15µM | NLuc sat counter inactive | NLuc Km ctr inactive | FLuc ctr PMP22 inactive | S16 viab conf inactive | PMP22 txn cnf inactive
Cc1ccccc1CC1C(=O)Nc2ccc(Br)cc21 (stereo unspecified)	S16 viability inconclusive
Cc1ccc(C(=O)CC2(O)C(=O)N(Cc3ccccc3F)c3ccccc32)cc1 (stereo unspecified)	S16 viability inconclusive, mTORC1 inh inconclusive, PMP22 txn prim inconclusive
COc1ccc(-c2nc(CNC(=O)NC3CCCCC3)c(C)o2)cc1	p53null 32C tox inconclusive, S16 viability inconclusive
CCN(C(=O)CN(C)S(=O)(=O)c1ccc2c(c1)n(C)c(=O)c(=O)n2C)c1cccc(C)c1	PMP22 txn prim 6.5µM | NLuc sat counter inactive | NLuc Km ctr inactive | FLuc ctr PMP22 inactive | S16 viab conf inactive | PMP22 txn cnf inactive
CCOC(=O)c1oc2c(c1C)-c1nn(Cc3ccc(Cl)cc3)cc1CC2	PMP22 txn prim inconclusive | NLuc sat counter inconclusive | NLuc Km ctr inconclusive | FLuc ctr PMP22 inactive | S16 viab conf inactive | PMP22 txn cnf inactive
CCN(CC)CCOC(=O)c1ccc(NC(=O)Cn2ncc3c([nH]c4ccc(C)cc43)c2=O)cc1	S16 viability inconclusive, PMP22 txn prim 10µM | NLuc sat counter inactive | NLuc Km ctr inactive | FLuc ctr PMP22 inactive | S16 viab conf 15µM | PMP22 txn cnf 13µM
CCc1ccc(CNC(=O)c2ccc3nc(SCc4ccc(F)cc4)n(C)c3c2)cc1	none
CCCCCCOc1ccc(/C=C/C(=O)Nc2sc3c(c2C(=O)OC)CCC3)cc1OC	S16 viability inconclusive, PMP22 txn prim 7µM | NLuc sat counter inactive | NLuc Km ctr inactive | FLuc ctr PMP22 inactive | S16 viab conf inactive | PMP22 txn cnf inactive
Cc1ccc(-c2c(CN3CCN(c4cccc(C(F)(F)F)c4)CC3)csc2C)cc1	none
COc1ccccc1CNC(=O)CCCCn1c(=O)c2ccccc2n(Cc2ccccc2C)c1=O	PMP22 txn prim 14µM | NLuc sat counter inactive | NLuc Km ctr inconclusive | FLuc ctr PMP22 inactive | S16 viab conf inactive | PMP22 txn cnf inconclusive
CCOc1ccc(S(=O)(=O)Nc2ccc3oc(C)c(C(=O)OCCOC)c3c2)cc1	PMP22 txn prim inconclusive
CCC(=O)N1CCCc2cc(S(=O)(=O)N3CCC(C(=O)Nc4ccc(F)c(F)c4)CC3)ccc21	S16 viability inconclusive, mTORC1 inh inconclusive, PMP22 txn prim inconclusive
CCC1=Nc2cc(C(=O)NCc3ccccc3Cl)ccc2Sc2ccc(C)cc21	mTORC1 inh inconclusive, PMP22 txn prim 10µM | NLuc sat counter inactive | NLuc Km ctr inactive | FLuc ctr PMP22 inactive | S16 viab conf inactive | PMP22 txn cnf inactive
CCCC(=O)Nc1nnc(SCc2cc(=O)c3ccc(C)cc3[nH]2)s1	mTORC1 inh inconclusive, PMP22 txn prim 6.8µM | NLuc sat counter inconclusive | NLuc Km ctr inconclusive | FLuc ctr PMP22 inactive | S16 viab conf inactive | PMP22 txn cnf inconclusive
CC1=Nc2cc(C(=O)NCc3ccccc3Cl)ccc2Sc2c(C)ccc(C)c21	PMP22 txn prim 10µM | NLuc sat counter inactive | NLuc Km ctr inactive | FLuc ctr PMP22 inactive | S16 viab conf inactive | PMP22 txn cnf inconclusive
